This note sets out measurements from PubChem BioAssay (NCI).

Holding throughout (test): NCI-60 one-dose screen, 48 h (100 = growth as untreated, 0 = no growth, -100 = all killed)
One assay deals with EKVX NSCLC. Conditions: 10 µM unless noted.
For another assay, the system named is SN12C renal. Conditions: 10 µM unless noted.
For a further assay, the system named is UO-31 renal. Conditions: 10 µM unless noted.
For a further assay, the system named is TK-10 renal. Conditions: 10 µM unless noted.
The test system of another assay is ACHN renal. Conditions: 10 µM unless noted.
The subject of the next assay is A498 renal. Conditions: 10 µM unless noted.
The test system of the next assay is CCRF-CEM leukemia. Conditions: 10 µM unless noted.
Another assay relates to MOLT-4 leukemia. Conditions: 10 µM unless noted.
In a further assay the test system is SR leukemia. The conditions noted are these: 10 µM unless noted.
In another assay the test system is RPMI-8226 leukemia. The conditions noted are these: 10 µM unless noted.
In a further assay the test system is OVCAR-8 ovarian. The conditions noted are these: 10 µM unless noted.
For the next assay, the system named is OVCAR-5 ovarian. Conditions: 10 µM unless noted.
The test system of a further assay is OVCAR-4 ovarian. Conditions: 10 µM unless noted.
The test system of another assay is SK-OV-3 ovarian. Conditions: 10 µM unless noted.
The test system of another assay is IGROV1 ovarian. The conditions noted are these: 10 µM unless noted.
A further assay concerns OVCAR-3 ovarian. The conditions noted are these: 10 µM unless noted.
A further assay concerns HS 578T breast. Conditions: 10 µM.
Another assay deals with NCI/ADR-RES ovarian. The conditions noted are these: 10 µM unless noted.
The next assay concerns CAKI-1 renal. The conditions noted are these: 10 µM unless noted.

The structures appear in SMILES notation. This is part of a sample that, as a whole, favours compounds with a hit. Of some 83,000 tested, about 20% had one in any assay.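 Values shown are percent growth following 48 h exposure of cells in 96-well plates to a single concentration of compound; below 10 was considered active.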 Values without a mark were called inactive. Active and inactive are the calls of the source.

As to `O=C(O)/C=C(\c1nc2ccc([N+](=O)[O-])cc2[nH]1)c1cc(Cl)ccc1O`, the growth was 17.6% in the assay on EKVX NSCLC; 13.1% with SN12C renal; 17% with UO-31 renal; 27.4% in the assay on TK-10 renal; 12.5% in the assay with ACHN renal; 7.28% (active) in the assay on A498 renal. Moreover, the growth was 0.888% (active) in the assay with CCRF-CEM leukemia; -4.02% (active) with MOLT-4 leukemia; 29.6% in the assay on SR leukemia; -15.7% (active) in the assay on RPMI-8226 leukemia; 24.5% with OVCAR-8 ovarian; 87.1% in the assay on OVCAR-5 ovarian. The growth was 8.51% (active) in the assay with OVCAR-4 ovarian; 29.9% in the assay with SK-OV-3 ovarian; 25.7% with IGROV1 ovarian; -16% (active) in the assay on OVCAR-3 ovarian; 45.9% in the assay with HS 578T breast; 17.7% in the assay on NCI/ADR-RES ovarian.
`CNC(=O)c1ccccc1Sc1ccc2c(/C=C/c3ccccn3)n[nH]c2c1`: the growth in the assay on EKVX NSCLC is 53.8%; in the assay with SN12C renal it was 27.6%; with UO-31 renal, 17.3%; in the assay on TK-10 renal, 54.8%; in the assay on ACHN renal, 31.2%; in the assay on CAKI-1 renal it was 30.7%. Also, the growth in the assay with A498 renal was -23.3% (active); in the assay with MOLT-4 leukemia it was 13.4%; in the assay with SR leukemia, 10.4%; with RPMI-8226 leukemia, 25.2%; in the assay on OVCAR-8 ovarian, 28.4%; in the assay with OVCAR-5 ovarian, 41.4%. Besides, the growth was 34.2% with OVCAR-4 ovarian; 44.5% in the assay on SK-OV-3 ovarian; 23.1% with IGROV1 ovarian; 52.7% in the assay on OVCAR-3 ovarian; 36.9% in the assay on NCI/ADR-RES ovarian.
Take `O=C(Cc1ccc(Nc2ccnc(C(F)(F)F)c2)cc1)N/N=C/c1ccccc1O`: the growth in the assay on EKVX NSCLC is 25.7%; with SN12C renal, 36.1%; with UO-31 renal it was 0.112% (active); in the assay on TK-10 renal it was 22.7%; in the assay with ACHN renal it was 4.09% (active); in the assay on CAKI-1 renal it was 32.3%. For the same compound, the growth is 145% in the assay on A498 renal; 64.4% in the assay on MOLT-4 leukemia; 98.2% in the assay with SR leukemia; 29.6% with RPMI-8226 leukemia; 25.6% in the assay with OVCAR-8 ovarian; 28.1% in the assay on OVCAR-5 ovarian. In addition, the growth was 18.4% with OVCAR-4 ovarian; 17.1% with SK-OV-3 ovarian; 18.8% in the assay with IGROV1 ovarian; 40.8% in the assay on OVCAR-3 ovarian; 102% in the assay on HS 578T breast; 23.8% in the assay with NCI/ADR-RES ovarian.
Turning to `COc1ccc([C@@H]2[C@@H](Cl)C(=O)N2c2cc(OC)c(OC)c(OC)c2)cc1C`, the growth in the assay with EKVX NSCLC was 44.2%; in the assay with SN12C renal it was 31.2%; in the assay with UO-31 renal it was 38.8%; in the assay with TK-10 renal it was 71.3%; in the assay with ACHN renal, 31.6%; in the assay with A498 renal, -7.32% (active). Further, the growth is 9.56% (active) with CCRF-CEM leukemia; 8.89% (active) with MOLT-4 leukemia; 9.63% (active) in the assay on SR leukemia; 8.48% (active) in the assay with RPMI-8226 leukemia; 14.8% in the assay on OVCAR-8 ovarian; 59.7% in the assay with OVCAR-5 ovarian. Moreover, the growth with OVCAR-4 ovarian was 39.1%; with IGROV1 ovarian, 31.6%; in the assay on OVCAR-3 ovarian, -5.67% (active); with HS 578T breast it was 47.9%; in the assay on NCI/ADR-RES ovarian, 16%.
For `COc1ccc(C(=O)c2cc(C)c(OC)c(C)c2)cc1OC(=O)CCl`, the growth in the assay on EKVX NSCLC is 44.9%; with SN12C renal, 31.4%; in the assay with UO-31 renal, 45.8%; in the assay on TK-10 renal it was 62.6%; with ACHN renal, 21.4%; with A498 renal, 44.1%. The growth was 8.68% (active) with CCRF-CEM leukemia; 5.7% (active) in the assay on MOLT-4 leukemia; 2.99% (active) with SR leukemia; 11.2% in the assay on RPMI-8226 leukemia; 6.89% (active) with OVCAR-8 ovarian; 47.4% in the assay on OVCAR-4 ovarian. Besides, the growth in the assay on SK-OV-3 ovarian was 20.6%; in the assay on IGROV1 ovarian it was 25.7%; with OVCAR-3 ovarian, -15.5% (active); in the assay on HS 578T breast, 44.4%; with NCI/ADR-RES ovarian, 7.11% (active).
Regarding `CCSc1ccc([C@@H]2[C@@H](N)C(=O)N2c2cc(OC)c(OC)c(OC)c2)cc1`, the growth was 41% in the assay on EKVX NSCLC; 49.6% with SN12C renal; 49.4% in the assay on UO-31 renal; 58.9% in the assay with TK-10 renal; 50.7% in the assay with ACHN renal; 3.94% (active) in the assay with A498 renal. Also, the growth in the assay on CCRF-CEM leukemia is 11.6%; in the assay on MOLT-4 leukemia, 13.1%; in the assay on SR leukemia it was 14.4%; in the assay on RPMI-8226 leukemia, 18%; in the assay on OVCAR-8 ovarian it was 32.4%; in the assay with OVCAR-5 ovarian, 42.7%. Moreover, the growth with OVCAR-4 ovarian is 54.4%; in the assay with SK-OV-3 ovarian, 44%; with IGROV1 ovarian, 47.9%; in the assay on OVCAR-3 ovarian, -23.8% (active); with HS 578T breast, 34.5%; in the assay on NCI/ADR-RES ovarian it was 3.99% (active).
As to `CNC(=O)c1cc(Oc2ccc(NC(=O)c3nc(S(C)(=O)=O)sc3-c3ccc(F)cc3)cc2)ccn1`, the growth was 77.8% with EKVX NSCLC; 97.5% in the assay on SN12C renal; 87.5% with UO-31 renal; 77% in the assay with TK-10 renal; 90.8% in the assay on ACHN renal; 99.6% with A498 renal. The growth with CCRF-CEM leukemia was 85.9%; with MOLT-4 leukemia it was 83.1%; in the assay with SR leukemia, 88%; in the assay with RPMI-8226 leukemia, 15.9%; with OVCAR-8 ovarian, 102%; in the assay on OVCAR-5 ovarian, 107%. Besides, the growth in the assay on OVCAR-4 ovarian was 91.7%; in the assay with SK-OV-3 ovarian, 118%; with IGROV1 ovarian it was 100%; in the assay with OVCAR-3 ovarian, 50%; with HS 578T breast, 101%; in the assay with NCI/ADR-RES ovarian it was 94.7%.
Regarding `Cc1ccc(NC(=O)c2nc(S(C)=O)oc2-c2ccc(F)cc2)cc1Nc1nccc(-c2cccnc2)n1` (stereo unspecified), the growth in the assay on EKVX NSCLC is 73.8%; with SN12C renal it was 38.7%; in the assay with UO-31 renal it was 84.5%; in the assay with TK-10 renal, 130%; with ACHN renal it was 31.5%; in the assay on A498 renal it was 107%. Besides, the growth is 2.57% (active) with CCRF-CEM leukemia; 0.215% (active) in the assay on MOLT-4 leukemia; -14.7% (active) in the assay with SR leukemia; 5.05% (active) with RPMI-8226 leukemia; 37.9% in the assay with OVCAR-8 ovarian; 112% in the assay on OVCAR-5 ovarian. The growth in the assay on OVCAR-4 ovarian was 108%; with SK-OV-3 ovarian, 90.3%; in the assay with IGROV1 ovarian, 33.1%; in the assay with OVCAR-3 ovarian, 18.8%; with HS 578T breast it was 82%; in the assay on NCI/ADR-RES ovarian it was 95.9%.
